# Results published in PubChem BioAssay.
# Active and inactive are the calls of the source. Unless noted, how the calls were made is not given here.
# How the values were obtained:
# [1] = A549 cell viability effects, profiling panel, calcein-AM fluorescence, 48 h, basal (AID 1162); conditions: higher = more signal; further: test concentration not given here
# [2] = adipocyte viability effects, profiling panel, cell-based, 3T3-L1 adipocytes, calcein-AM fluorescence, 48 h, basal (AID 1163); conditions: 3T3-L1 adipocytes viability, higher = more signal; further: test concentration not given here
# [3] = HepG2 cell viability effects, profiling panel, calcein-AM fluorescence, 48 h, basal (AID 1164); conditions: higher = more signal; further: test concentration not given here
# [4] = MM1S cell viability effects, profiling panel, calcein-AM fluorescence, 48 h, basal (AID 1165); conditions: higher = more signal;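 further: viability of MM1S multiple myeloma cells under basal unstimulated conditions; test concentration not given here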
# [5] = basal RPMI8226 viability, no added stimulus, profiling panel, cell-based, calcein-AM fluorescence, 48 h, PK04 Diversity Set (AID 1166); conditions: RPMI8226 myeloma viability, higher = more signal;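 further: cells grown under basal conditions without added stimulus; test concentration not given here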
# [6] = basal HepG2 mitochondrial membrane potential changes, profiling panel, cell-based, JC-1 fluorescence, 24 h, 100 nL compound (AID 1167); conditions: higher = more signal; further: test concentration not given here
# [7] = basal 3T3-L1 adipocyte mitochondrial potential changes, profiling panel, cell-based, JC-1 fluorescence, 3T3-L1 adipocytes, 24 h, 100 nL compound (AID 1168); conditions: JC-1 mitochondrial fluorescence, higher = more signal, called active from +8 up or from −8 down; further: test concentration not given here
# [8] = basal RPMI8226 mitochondrial membrane potential changes, profiling panel, cell-based, JC-1 fluorescence, 24 h, 100 nL compound (AID 1169); conditions: RPMI8226 myeloma, JC-1 mitochondrial potential fluorescence, higher = more signal; further: test concentration not given here
# [9] = basal MM1S mitochondrial membrane potential changes, profiling panel, cell-based, JC-1 fluorescence, 24 h, 100 nL compound (AID 1170); conditions: higher = more signal; further: test concentration not given here
# [10] = A549 lung cancer cell viability effects, profiling panel, resazurin fluorescence, 24 h, PK04 Diversity Set (AID 1171); conditions: higher = more signal, called active from +8 up or from −8 down; further: test concentration not given here
# [11] = HepG2 liver cancer cell viability effects, profiling panel, resazurin fluorescence, 24 h, PK04 Diversity Set (AID 1172); conditions: higher = more signal; further: test concentration not given here
# [12] = basal S. cerevisiae growth modulation, no modifier, primary screen, OD600, strain BY4716, 24 h, basal condition (AID 1173); conditions: OD600, 24 h, higher = more signal, called active from +8 up or from −8 down
# [13] = MM1S myeloma cell viability, profiling panel, resazurin fluorescence, basal, 24 h, PK04 Diversity Set (AID 1174); conditions: higher = more signal, called active from +8 up or from −8 down;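 further: MM1S multiple myeloma cell line; test concentration not given here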
# [14] = target: Dihydroorotate dehydrogenase (quinone), mitochondrial (Plasmodium falciparum (isolate 3D7)) (UniProt Q08210); assay: PfDHODH enzyme inhibitors, primary screen, biochemical, C-terminal His tag, absorbance 600 nm (AID 1175); conditions: DCIP absorbance 600 nm, higher = more signal, called active from +8 up or from −8 down;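 further: recombinant parasite enzyme with a five histidine tag at its C terminus; test concentration not given here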
# Sequence of Dihydroorotate dehydrogenase (quinone), mitochondrial (Plasmodium falciparum (isolate 3D7)) (Q08210 whole entry, looked up): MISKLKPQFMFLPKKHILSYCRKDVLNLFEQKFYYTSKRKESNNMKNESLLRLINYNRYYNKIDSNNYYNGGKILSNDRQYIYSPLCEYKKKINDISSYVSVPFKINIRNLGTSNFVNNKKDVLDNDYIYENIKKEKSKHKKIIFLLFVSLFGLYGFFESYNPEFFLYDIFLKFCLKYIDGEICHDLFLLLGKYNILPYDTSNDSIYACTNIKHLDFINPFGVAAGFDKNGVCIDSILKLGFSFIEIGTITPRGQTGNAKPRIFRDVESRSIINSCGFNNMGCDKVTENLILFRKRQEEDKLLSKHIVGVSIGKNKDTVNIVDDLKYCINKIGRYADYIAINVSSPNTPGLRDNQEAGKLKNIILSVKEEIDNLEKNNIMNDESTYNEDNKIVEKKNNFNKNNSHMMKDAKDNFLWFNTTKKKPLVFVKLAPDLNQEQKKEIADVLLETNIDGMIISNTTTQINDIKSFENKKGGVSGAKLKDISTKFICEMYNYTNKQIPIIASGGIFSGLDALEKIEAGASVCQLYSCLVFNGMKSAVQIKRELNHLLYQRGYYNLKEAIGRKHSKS
# [15] = P. aeruginosa biofilm formation inhibitors, primary screen, strain PAO1, LB-PBS medium, absorbance 600 nm (AID 1176); further: test concentration not given here; conditions: P. aeruginosa PAO1 growth/biofilm, A600, 12 h; higher = more signal
# [16] = S. cerevisiae RM11-1a growth modifiers, primary screen, strain RM11-1a, OD600, basal, 24 h (AID 1177); conditions: OD600, 24 h, higher = more signal, called active from +8 up or from −8 down;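 further: cultures grown under basal conditions with no added stressor; test concentration not given here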
# [17] = E. coli acrAB mutant growth effects, primary screen, E. coli filamentation inducers, strain DRC39, OD650, 24 h (AID 1178); conditions: higher = more signal, called active from +8 up or from −8 down;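 further: growth measured as culture turbidity by optical density at 650 nm; test concentration not given here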
# [18] = E. coli acrAB mutant growth effects, primary screen, E. coli filamentation inducers, strain DRC39, OD650, 48 h (AID 1179);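 further: screen aims at cell division blockers that make cells filament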; conditions: E. coli DRC39 delta-acrAB growth, higher = more signal, called active from +8 up or from −8 down
# [19] = RPMI8226 myeloma cell viability, profiling panel, resazurin fluorescence, basal, 24 h, PK04 Diversity Set (AID 1180); conditions: higher = more signal;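 further: RPMI8826 multiple myeloma cell line at 5000 cells per well; test concentration not given here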
# [20] = target: E3 ubiquitin-protein ligase XIAP (Homo sapiens) (UniProt P98170); assay: XIAP binders, primary screen, biophysical, small-molecule microarray, fluorescence 635 nm (AID 1181); conditions: small-molecule microarray binding, higher = more signal;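 further: score merges 667 nm emission and signal to noise over triplicate slides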
# Sequence of E3 ubiquitin-protein ligase XIAP (Homo sapiens) (P98170 whole entry, looked up): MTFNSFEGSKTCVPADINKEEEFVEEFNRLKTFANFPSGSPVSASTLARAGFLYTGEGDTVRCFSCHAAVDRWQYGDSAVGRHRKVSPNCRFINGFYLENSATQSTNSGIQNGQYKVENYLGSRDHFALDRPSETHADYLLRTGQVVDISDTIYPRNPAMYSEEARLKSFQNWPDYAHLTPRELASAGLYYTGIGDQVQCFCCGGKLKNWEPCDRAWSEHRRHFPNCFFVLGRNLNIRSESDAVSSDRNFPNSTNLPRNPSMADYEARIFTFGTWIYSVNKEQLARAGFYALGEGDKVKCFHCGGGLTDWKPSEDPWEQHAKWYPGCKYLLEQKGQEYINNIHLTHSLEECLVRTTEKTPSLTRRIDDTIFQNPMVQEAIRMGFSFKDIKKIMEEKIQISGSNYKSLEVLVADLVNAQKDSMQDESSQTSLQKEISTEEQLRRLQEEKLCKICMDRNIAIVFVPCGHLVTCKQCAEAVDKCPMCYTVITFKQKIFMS
Compound,z-score [1],z-score [2],z-score [3],z-score [4],z-score [5],z-score [6],z-score [7],z-score [8],z-score [9],z-score [10],z-score [11],z-score [12],z-score [13],composite z-score [14],z-score [15],z-score [16],z-score [17],z-score [18],z-score [19],composite z-score [20]
CCCCCCc1nc(Cc2cc(OC)c(OC)c(OC)c2)cc2c1[Si](C(C)C)(C(C)C)O[C@H]2c1ccccc1,-0.106,-0.267,-0.492,-1.09,-3.49,1.03,-0.462 (inactive),-0.566,-0.116,2.45 (inactive),0.915,1.12 (inactive),-0.111 (inactive),0.364 (inactive),0.374 (inactive),0.202 (inactive),-0.373 (inactive),-0.585 (inactive),-0.83,-0.491
C=CCNC(=O)[C@H]1[C@@H]2C(=O)O[C@@H](c3ccccc3)[C@@H](c3ccccc3)N2[C@@H](c2ccccc2OCCO)[C@]12C(=O)N(C(=O)OCCOC)c1ccc(C#Cc3ccc(OC)cc3)cc12,0.005,-0.182,0.0823,-1.05,-1.15,0.421,3.69 (inactive),-0.981,-1.13,-0.958 (inactive),-0.345,1.19 (inactive),-0.637 (inactive),-0.306 (inactive),2.23 (inactive),3.16 (inactive),-0.604 (inactive),0.582 (inactive),-1.17,-0.113
NC(=O)NCC#Cc1ccc2c(c1)[C@]1(C(=O)N2)[C@H](c2ccc(OCCO)cc2)N2[C@H](c3ccccc3)[C@H](c3ccccc3)OC(=O)[C@H]2[C@@H]1C(=O)NC[C@H](O)c1ccccc1,0.192,0.326,0.013,0.405,0.847,-1.4,-0.0754 (inactive),-0.538,0.207,0.401 (inactive),1.12,1.63 (inactive),0.473 (inactive),-0.256 (inactive),0.489 (inactive),2.58 (inactive),0.826 (inactive),0.107 (inactive),1.29,0.0697
CCOC(=O)C1=CCC(c2cc3ccccc3[nH]2)N(CCN2CC(C(=O)OCC)=CCC2c2cc3ccccc3[nH]2)C1 (stereo not given),-0.638,0.552,0.105,0.183,-0.54,-0.4,-0.73 (inactive),-0.111,-1.83,0.161 (inactive),-0.474,0.897 (inactive),-1.98 (inactive),0.268 (inactive),0.878 (inactive),0.614 (inactive),0.852 (inactive),-0.732 (inactive),-0.458,1.16
CCOC(=O)C[C@H]1[C@H](OC(=O)Cc2ccc3c(c2)OCO3)[C@@H](NC(=O)c2ccc3ccccc3n2)c2cc(OCCCO)ccc2N1C(=O)Cc1ccc(OC)cc1,0.703,0.867,1.03,0.406,-0.603,2.42,-0.115 (inactive),0.167,-0.882,-0.64 (inactive),1.14,-1.17 (inactive),-0.175 (inactive),-1.55 (inactive),0.477 (inactive),-0.925 (inactive),1.12 (inactive),1.6 (inactive),0.29,-0.232
COC(=O)[C@@]1(Cc2ccccc2)N=C(c2ccc(OCCCO)cc2)O[C@H]1c1ccccc1CN=[N+]=[N-],-2.95,-0.565,-5.45,-3.55,-3.96,-2.16,1.22 (inactive),-1.13,-2.9,-5.77 (inactive),-4.1,1.24 (inactive),-7.62 (inactive),0.468 (inactive),2.45 (inactive),2.85 (inactive),0.876 (inactive),0.93 (inactive),-6.42,0.0549
C=CCC(OC(C)=O)[C@@H]1[C@@H](N(Cc2ccc(-c3ccccc3)cc2)C(=O)c2cccc3ccccc23)c2cc(OCCCO)ccc2N1C(=O)Cc1ccc(OC)cc1 (stereo not given in full),-0.0276,0.725,-0.518,-0.536,-0.682,1.57,-1.63 (inactive),0.78,0.401,-0.399 (inactive),-0.533,0.186 (inactive),-0.572 (inactive),-0.0892 (inactive),-0.121 (inactive),-0.788 (inactive),-0.0251 (inactive),-0.288 (inactive),-0.505,-0.264
Cc1ccc(N2C(=O)c3ccccc3[C@](C)(C(=O)NCCCN(C)C)[C@@H]2c2ccc(CO)cc2)nc1,0.235,0.85,-0.153,-0.629,-0.444,-0.53,-0.419 (inactive),-0.884,-0.29,0.31 (inactive),0.218,-0.742 (inactive),-0.296 (inactive),0.0135 (inactive),0.084 (inactive),-0.764 (inactive),-0.0003 (inactive),-0.575 (inactive),-0.0858,-0.158
COCCOC(=O)N1C(=O)[C@@]2(c3cc(C#CCC(C(=O)OC)C(=O)OC)ccc31)[C@H](C(=O)Nc1nc3ccccc3s1)[C@H]1C(=O)O[C@H](c3ccccc3)[C@H](c3ccccc3)N1[C@@H]2c1ccc(OCCO)cc1,0.4,0.502,0.593,-0.733,0.427,-3.27,1.05 (inactive),-0.708,0.327,1.42 (inactive),0.318,1.18 (inactive),0.961 (inactive),-0.859 (inactive),2.54 (inactive),2.25 (inactive),-0.0125 (inactive),0.972 (inactive),-0.177,0.214
